Several values for one entry are separate records, joined by “and”; a condition that tells them apart may be missing. Equal values may be shown once. About 5,800 (36%) of roughly 16,000 compounds were called active. Roughly 23% stayed inconclusive and do not appear here. Calls follow the shape of the dose curve; as a rule, active = well fitted curve in the direction sought with a large enough effect; inconclusive = small, poorly fitted or top-dose-only effect, or effect the other way; inactive = no such curve, though single readings can be large or run the other way. This is one part of the list.
% is scaled to controls: 0 for no effect and ±100 for the full control effect.

This test deals with Cytochrome P450 2C19 (Homo sapiens) (UniProt P33261). The test can be described thus: Cytochrome panel assay with activity outcomes. The settings on record: recombinant CYP, pro-luciferin dealkylation, luminescence, p450-cyp2c19; series mostly up to 57.1 µM; activity, negative = inhibition: at the top concentration.
Cytochrome P450 2C19 (Homo sapiens), sequence (P33261 whole entry, looked up): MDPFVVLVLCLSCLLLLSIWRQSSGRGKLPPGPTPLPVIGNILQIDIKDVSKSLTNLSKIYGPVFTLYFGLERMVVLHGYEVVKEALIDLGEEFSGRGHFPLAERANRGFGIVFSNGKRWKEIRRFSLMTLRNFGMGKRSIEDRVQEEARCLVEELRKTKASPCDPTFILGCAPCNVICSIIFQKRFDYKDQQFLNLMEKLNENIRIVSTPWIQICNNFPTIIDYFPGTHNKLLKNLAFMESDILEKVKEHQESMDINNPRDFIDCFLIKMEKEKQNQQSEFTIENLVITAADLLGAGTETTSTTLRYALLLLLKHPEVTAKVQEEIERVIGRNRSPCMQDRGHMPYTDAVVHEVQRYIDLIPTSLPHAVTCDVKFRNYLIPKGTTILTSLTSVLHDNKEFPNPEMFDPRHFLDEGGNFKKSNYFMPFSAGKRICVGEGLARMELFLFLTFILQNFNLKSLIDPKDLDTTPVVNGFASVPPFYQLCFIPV
Consider `COc1ccc(CCNC[C@H](O)c2ccc(O)cc2)cc1OC`, for which the “activity, negative = inhibition” value is 13.4% (inactive).

`COc1ccc2[nH]c(-c3ccccc3)c(CCNC(C)=O)c2c1`: the AC50 is 7.94 µM (active).

Take `CCCc1nnc(SCC(=O)N2CCCC(C)C2)n1CC1CCCO1` (stereo not drawn): the “activity, negative = inhibition” value was -12.9% (inactive).

Turning to `Cc1cccc(C)c1NC(=O)[C@H](C)N`, the activity, negative = inhibition is 11.1% [at 25.6 µM] (inactive).

For the compound `COc1ccc(-c2ccc(=O)n(CC(=O)Nc3nnc(C(C)C)s3)n2)cc1OC`, the “activity, negative = inhibition” value is -29.9% (inactive).

Regarding `Cn1c(=O)c2c(nc(N3CCN(c4ccccn4)CC3)n2Cc2ccc(Cl)cc2Cl)n(C)c1=O`, the AC50 is 6.31 µM (active).

Take `CCC(C)(C)c1ccc(Oc2cccc(C(=O)O)c2)cc1`: the activity, negative = inhibition was -38.4% [at 11.4 µM] (inactive).

With `COC(=O)C/C=C\[C@@H](C)[C@@H](/C=N\OC[C@@H](O)[C@H]1O[C@H]2OC(C)(C)O[C@H]2[C@@H]1O)NS(=O)(=O)c1ccc(C)cc1`, the activity, negative = inhibition was -25.2% [at 11.4 µM] (inactive).

Consider `Cn1cccc1C(=O)N1CCC2(CC1)CCN(c1ccncc1)CC2`, for which the “activity, negative = inhibition” value was -34.4% (inactive).

Consider `Cc1ccn2c(NC(=O)c3ccccc3)c(-c3cccs3)nc2c1`, for which the AC50 is 17.8 µM (active).

As to `COc1ncc2nc(-c3cccs3)c(=O)n(C)c2n1`, the AC50 result was “inactive”.

In the case of `CCOc1ccccc1CNCCN1CCOCC1`, the “activity, negative = inhibition” value is 6.81% (inactive).

With `O=C(O)c1ccccc1-c1ccccc1C(=O)Nc1ccc2c(c1)Cc1cc(F)ccc1-2`, the activity, negative = inhibition is -34% [at 11.4 µM] (inactive).

Regarding `Cn1cccc1C(=O)N1CCC2(CC1)CN(c1ccncc1)C2`, the concentration at half-maximal activity (AC50) is 1.26 µM (active).

For `COc1ccc(S(=O)(=O)N2CCCN(CC(=O)Nc3ccc(OC)c(Cl)c3)CC2)cc1`, the AC50 was 0.0631 µM (active).

`Cc1cccc2c1Oc1ccccc1[C@@H]2NC(=O)c1ccc([N+](=O)[O-])cc1`: the activity, negative = inhibition is -12.7% [at 11.4 µM] (inactive).

`Cc1ccc(C(=O)Oc2cc(C)n(C)c(=O)c2)cc1`: the “activity, negative = inhibition” value was -24.2% (inactive).

`Cc1ccc(-c2csc3ncnc(NCCN4CCOCC4)c23)cc1`: the AC50 was 11.2 µM (active).

In the case of `O=P(O)(CCc1ccccc1)C(O)c1ccccc1` (stereo not drawn), the “activity, negative = inhibition” value was -48.5% (inactive).

Take `CCCCc1[nH]c(=O)c(C#N)c2c1CCCC2`: the “activity, negative = inhibition” value was -19.7% (inactive).

Take `CCN1CCc2c(sc(NC(=S)NC(=O)c3ccccc3)c2C#N)C1`: the “activity, negative = inhibition” value was -59.3% (inactive).

In the case of `COc1ccc(/C=N/n2cnc3c([nH]c4ccc(Br)cc43)c2=O)cc1CN1CCOCC1`, the AC50 is 3.55 µM (active).

Consider `Fc1ccc(Nc2ccnc(-c3ccc4c(c3)OCO4)n2)cc1`, for which the AC50 was 2 µM (active).

Consider `COCn1c2ccccc2c2nnc(C(C)=O)nc21`, for which the activity, negative = inhibition is 5.57% [at 11.4 µM] (inactive) and -2.14% [at 11.4 µM] (inactive).

With `CCC(=S)/C=C1\Sc2ccccc2N1CCCS(=O)(=O)O`, the “activity, negative = inhibition” value was 31% (inactive).

For `Cc1ccc(OCCCn2c(=O)sc3ccccc32)cc1`, the AC50 was 0.708 µM (active).

With `COc1ccccc1CN1CC2(CCN(C(=O)c3cnccn3)CC2)C1`, the “activity, negative = inhibition” value is 37.1% (inactive).

On to `CCNc1ncc2nc(-c3cn(C)c4ccccc34)c(=O)n(-c3ccccc3)c2n1`, for which the “activity, negative = inhibition” value is -27.1% (inactive).

`Nc1nc(=O)c2[nH]cnc2n1O`: the activity, negative = inhibition is -10.6% [at 11.4 µM] (inactive).

In the case of `Cc1nc2cnc(N(C)C)nc2n(CCc2ccccc2)c1=O`, the AC50 was 0.631 µM (active).

On to `O=C(Nc1cccc(NC(=O)N2CCN(c3ccccc3)CC2)c1)N1CCN(c2ccccc2)CC1`, for which the AC50 is 5.01 µM (active).

Turning to `CC(C)[C@H](N)c1nnc(SCc2ccc(Cl)cc2)o1`, the AC50 was 0.178 µM (active).

As for `N[C@@H](CSCc1ccc(I)cc1)C(=O)O`, the “activity, negative = inhibition” value is 12.9% [at 11.4 µM] (inactive).

As to `Cc1nc(-c2c(C(F)(F)F)noc2-c2ccc(O)cc2O)cs1`, the AC50 was 1.26 µM (active).

As to `O=Nc1ccc(NOC(=O)c2ccc(Br)cc2)cc1`, the “activity, negative = inhibition” value is -12.5% (inactive).

`CSc1cccc(NC(=O)OC2CCCCCCCCCCC2)c1`: the activity, negative = inhibition was -41.3% [at 11.4 µM] (inactive).

For the compound `COc1ccc2[nH]cc(CCNc3cc(-c4ccccc4OC)ncn3)c2c1`, the half-maximal activity concentration (AC50) was 3.16 µM (active).

In the case of `Fc1ccc2nc(Nc3nc4c(s3)CCCC4)sc2c1`, the AC50 was 17.8 µM (active).

Consider `COCC(=O)N/N=C/c1ccc(Sc2nc3ccccc3s2)o1`, for which the AC50 was 14.1 µM (active).

For the compound `Cc1noc(C)c1C(=O)N1CCC2(CCCN(Cc3nccs3)C2)CC1`, the “activity, negative = inhibition” value is -39.5% (inactive).

For the compound `COc1cccc(N2CCN(C(=S)Nc3cccc(C)c3)CC2)c1`, the AC50 is 7.94 µM (active).

In the case of `CN1CCN(c2nc(-c3ccccc3C(F)(F)F)nc3ccccc23)CC1`, the “activity, negative = inhibition” value was -31.9% (inactive).

For `S=C(CSc1ccccc1)Nc1cccc2ccccc12`, the AC50 was 0.794 µM (active).

As for `Cn1cc(-c2nc3cnc(N4CCOCC4)nc3n(CCC#N)c2=O)c2ccccc21`, the “activity, negative = inhibition” value was -40.9% (inactive).

Take `CN(Cc1ccccc1)Cn1ccnc1`: the AC50 was 2 µM (active).

With `COC(=O)[C@@]1(Cc2ccccc2)[C@H]2c3cc(C(=O)N(C)C)n(Cc4c(CO)[nH]cc(C)c4=O)c3C[C@H]2CN1C(=O)c1ccccc1`, the AC50 is 3.16 µM (active).

Turning to `CCNc1ncc2nc(-c3ccc(OC)cc3)c(=O)n(CCOC)c2n1`, the “activity, negative = inhibition” value was 11.6% (inactive).

In the case of `Cn1c(=O)cc(OCCCC(=O)N2CCN(c3ccccc3)CC2)c2ccccc21`, the AC50 was 1.26 µM (active).

These data come from PubChem BioAssay AID1851 (National Center for Advancing Translational Sciences (NCATS), 2009).
